Data published in the supplement of paper PMC10849652.
About 8,800 targets were measured; listed, in parts, are those with a hit and a random draw of the rest. About 0.5% of all pairs of compound and target were hits. Values without a mark were called inactive.

Legend:
Assay in all cases: log2 fold change, soluble protein after heating vs DMSO (PISA); higher = thermal stabilisation; K562 lysate, 10 uM; active = over 0.2 and 3.5 SD of the protein, either way, in both replicates (recomputed)
[1] = compound: C1=CC=C(C=C1)[C@H](COC2=CC3=C(C=C2)NC(=O)N3)NC(=O)C4=CC=CN(C4=O)CC5=CC(=C(C=C5)F)F
Outline: (§1)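 Log-two fold change in thermal stability relative to solvent controls is reported from duplicates. For each sample, crude K562 extract from dounce-homogenised pellets in PBS pH 7.4 with 1 mM MgCl2, at 1 mg/mL protein, was treated with 10 μM compound for 30 min. Aliquots heated for 3 min across 48°C-58°C were pooled, brought to 0.5% NP-40 at 4°C and cleared at 21,000xg for 90 min. The supernatant was quantified by TMTpro 16plex LC-MS/MS with channel sums equalised.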

[2] = compound: CC1=C(SC2=C1C(=N[C@H](C3=NN=C(N32)C)CC(=O)N)C4=CC=C(C=C4)Cl)C
Outline: as §1

[3] = compound: CC1=C2C(=CC=C1)N=C(N(C2=O)C3=CC=CC=C3C)CN4C=NC5=C(N=CN=C54)N
Outline: as §1

[4] = compound: Cc1sc2c(c1C)C(c1ccc(Cl)cc1)=N[C@@H](CC(=O)OC(C)(C)C)c1nnc(C)n1-2
Outline: as §1

[5] = compound: c1ccc([C@@H]2C[C@H]2NC2CCNCC2)cc1
Outline: as §1

Chain of UniProt P61586 (P61586 whole entry, looked up): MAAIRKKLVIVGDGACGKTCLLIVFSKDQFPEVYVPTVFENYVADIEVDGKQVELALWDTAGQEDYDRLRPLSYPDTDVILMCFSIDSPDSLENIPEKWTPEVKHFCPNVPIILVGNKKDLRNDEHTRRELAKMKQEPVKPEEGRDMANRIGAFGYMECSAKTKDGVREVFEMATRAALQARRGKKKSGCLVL
Chain of UniProt Q5XPI4 (Q5XPI4 whole entry, looked up): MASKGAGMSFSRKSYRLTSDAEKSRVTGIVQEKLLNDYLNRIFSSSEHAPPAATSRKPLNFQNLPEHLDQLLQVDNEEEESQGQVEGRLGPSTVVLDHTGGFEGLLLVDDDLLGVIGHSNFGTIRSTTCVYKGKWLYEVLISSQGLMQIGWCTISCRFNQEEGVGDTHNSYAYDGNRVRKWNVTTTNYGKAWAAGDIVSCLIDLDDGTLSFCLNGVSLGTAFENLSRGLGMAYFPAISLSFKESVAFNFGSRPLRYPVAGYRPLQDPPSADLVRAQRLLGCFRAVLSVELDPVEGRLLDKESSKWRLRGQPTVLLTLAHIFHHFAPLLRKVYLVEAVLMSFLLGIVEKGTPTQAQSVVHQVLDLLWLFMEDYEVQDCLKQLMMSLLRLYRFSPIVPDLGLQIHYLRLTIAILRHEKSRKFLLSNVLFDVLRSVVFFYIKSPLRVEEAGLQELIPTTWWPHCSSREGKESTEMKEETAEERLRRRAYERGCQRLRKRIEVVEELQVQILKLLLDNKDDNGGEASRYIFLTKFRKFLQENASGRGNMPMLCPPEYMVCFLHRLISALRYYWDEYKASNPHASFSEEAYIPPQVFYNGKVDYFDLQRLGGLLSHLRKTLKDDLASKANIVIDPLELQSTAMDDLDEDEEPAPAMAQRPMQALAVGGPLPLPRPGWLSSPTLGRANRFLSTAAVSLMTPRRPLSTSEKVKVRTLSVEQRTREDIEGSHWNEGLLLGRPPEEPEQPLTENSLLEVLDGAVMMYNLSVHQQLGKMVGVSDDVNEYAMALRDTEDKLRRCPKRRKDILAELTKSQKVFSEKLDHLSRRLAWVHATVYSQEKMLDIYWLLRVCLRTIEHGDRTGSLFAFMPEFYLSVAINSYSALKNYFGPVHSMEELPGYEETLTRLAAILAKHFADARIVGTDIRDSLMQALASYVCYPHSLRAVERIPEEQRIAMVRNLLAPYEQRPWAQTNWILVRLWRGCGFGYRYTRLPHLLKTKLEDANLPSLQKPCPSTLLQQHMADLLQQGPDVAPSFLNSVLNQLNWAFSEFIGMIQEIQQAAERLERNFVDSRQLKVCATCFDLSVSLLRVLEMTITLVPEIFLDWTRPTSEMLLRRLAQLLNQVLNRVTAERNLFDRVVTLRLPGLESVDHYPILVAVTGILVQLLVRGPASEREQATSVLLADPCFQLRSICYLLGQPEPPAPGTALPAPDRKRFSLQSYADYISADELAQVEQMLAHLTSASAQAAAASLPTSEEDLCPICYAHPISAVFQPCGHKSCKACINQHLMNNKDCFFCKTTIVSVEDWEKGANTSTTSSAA
Chain of UniProt Q8NC42 (Q8NC42 whole entry, looked up): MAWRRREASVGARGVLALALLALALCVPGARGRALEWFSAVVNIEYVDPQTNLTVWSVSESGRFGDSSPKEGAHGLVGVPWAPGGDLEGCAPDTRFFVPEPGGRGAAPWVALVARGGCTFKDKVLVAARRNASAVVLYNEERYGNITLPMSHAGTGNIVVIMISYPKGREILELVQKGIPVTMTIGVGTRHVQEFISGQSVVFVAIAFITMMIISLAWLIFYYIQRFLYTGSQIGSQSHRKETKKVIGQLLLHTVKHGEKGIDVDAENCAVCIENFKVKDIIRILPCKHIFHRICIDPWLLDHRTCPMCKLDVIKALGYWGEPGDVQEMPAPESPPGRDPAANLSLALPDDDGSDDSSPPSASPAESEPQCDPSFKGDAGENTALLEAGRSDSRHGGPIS
Chain of UniProt O14730 (O14730 whole entry, looked up): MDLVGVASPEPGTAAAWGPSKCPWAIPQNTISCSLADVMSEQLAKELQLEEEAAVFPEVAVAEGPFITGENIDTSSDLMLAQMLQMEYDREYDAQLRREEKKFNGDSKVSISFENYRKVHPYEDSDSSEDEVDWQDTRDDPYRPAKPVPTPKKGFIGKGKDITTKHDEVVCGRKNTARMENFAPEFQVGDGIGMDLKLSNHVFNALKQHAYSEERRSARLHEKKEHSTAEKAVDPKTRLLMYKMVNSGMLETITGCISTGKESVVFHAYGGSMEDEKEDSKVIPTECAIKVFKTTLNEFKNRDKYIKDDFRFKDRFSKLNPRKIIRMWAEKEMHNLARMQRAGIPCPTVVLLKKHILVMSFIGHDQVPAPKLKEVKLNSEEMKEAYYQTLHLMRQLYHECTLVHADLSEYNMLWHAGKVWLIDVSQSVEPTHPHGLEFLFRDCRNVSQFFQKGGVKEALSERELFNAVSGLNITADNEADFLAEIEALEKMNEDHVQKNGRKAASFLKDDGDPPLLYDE
Chain of UniProt Q9HBH5 (Q9HBH5 whole entry, looked up): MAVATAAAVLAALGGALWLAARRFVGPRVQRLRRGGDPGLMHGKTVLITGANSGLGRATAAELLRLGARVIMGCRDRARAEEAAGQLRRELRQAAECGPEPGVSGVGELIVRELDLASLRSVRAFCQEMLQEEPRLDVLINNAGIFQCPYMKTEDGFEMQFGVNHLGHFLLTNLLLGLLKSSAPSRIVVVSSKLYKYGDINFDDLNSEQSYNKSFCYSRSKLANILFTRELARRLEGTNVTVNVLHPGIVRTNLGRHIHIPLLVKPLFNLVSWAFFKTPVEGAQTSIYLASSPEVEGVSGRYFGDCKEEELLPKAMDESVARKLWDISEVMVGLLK
Chain of UniProt Q13530 (Q13530 whole entry, looked up): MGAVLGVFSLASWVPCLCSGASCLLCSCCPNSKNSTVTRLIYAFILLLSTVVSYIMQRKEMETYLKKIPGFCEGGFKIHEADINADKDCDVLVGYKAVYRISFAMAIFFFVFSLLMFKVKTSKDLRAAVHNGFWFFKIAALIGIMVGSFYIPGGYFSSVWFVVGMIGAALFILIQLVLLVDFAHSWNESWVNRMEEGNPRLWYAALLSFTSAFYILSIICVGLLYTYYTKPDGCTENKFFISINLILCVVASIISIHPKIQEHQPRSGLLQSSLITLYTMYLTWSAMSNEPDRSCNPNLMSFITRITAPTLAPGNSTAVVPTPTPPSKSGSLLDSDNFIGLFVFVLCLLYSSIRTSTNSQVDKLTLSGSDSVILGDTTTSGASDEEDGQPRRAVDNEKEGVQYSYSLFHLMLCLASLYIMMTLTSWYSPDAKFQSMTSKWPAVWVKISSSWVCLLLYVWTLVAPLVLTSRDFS
Chain of UniProt Q99574 (Q99574 whole entry, looked up): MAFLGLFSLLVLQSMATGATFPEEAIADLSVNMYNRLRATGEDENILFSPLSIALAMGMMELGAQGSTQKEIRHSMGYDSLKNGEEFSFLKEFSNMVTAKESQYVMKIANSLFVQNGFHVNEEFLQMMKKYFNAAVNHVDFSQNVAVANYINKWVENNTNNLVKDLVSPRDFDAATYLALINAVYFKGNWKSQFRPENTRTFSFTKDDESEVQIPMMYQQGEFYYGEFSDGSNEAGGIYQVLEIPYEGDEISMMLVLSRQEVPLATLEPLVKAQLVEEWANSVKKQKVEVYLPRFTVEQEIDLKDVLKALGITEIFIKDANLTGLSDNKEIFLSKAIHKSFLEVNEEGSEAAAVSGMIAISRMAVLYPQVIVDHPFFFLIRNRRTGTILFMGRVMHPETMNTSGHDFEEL
Chain of UniProt Q9UQR0 (Q9UQR0 whole entry, looked up): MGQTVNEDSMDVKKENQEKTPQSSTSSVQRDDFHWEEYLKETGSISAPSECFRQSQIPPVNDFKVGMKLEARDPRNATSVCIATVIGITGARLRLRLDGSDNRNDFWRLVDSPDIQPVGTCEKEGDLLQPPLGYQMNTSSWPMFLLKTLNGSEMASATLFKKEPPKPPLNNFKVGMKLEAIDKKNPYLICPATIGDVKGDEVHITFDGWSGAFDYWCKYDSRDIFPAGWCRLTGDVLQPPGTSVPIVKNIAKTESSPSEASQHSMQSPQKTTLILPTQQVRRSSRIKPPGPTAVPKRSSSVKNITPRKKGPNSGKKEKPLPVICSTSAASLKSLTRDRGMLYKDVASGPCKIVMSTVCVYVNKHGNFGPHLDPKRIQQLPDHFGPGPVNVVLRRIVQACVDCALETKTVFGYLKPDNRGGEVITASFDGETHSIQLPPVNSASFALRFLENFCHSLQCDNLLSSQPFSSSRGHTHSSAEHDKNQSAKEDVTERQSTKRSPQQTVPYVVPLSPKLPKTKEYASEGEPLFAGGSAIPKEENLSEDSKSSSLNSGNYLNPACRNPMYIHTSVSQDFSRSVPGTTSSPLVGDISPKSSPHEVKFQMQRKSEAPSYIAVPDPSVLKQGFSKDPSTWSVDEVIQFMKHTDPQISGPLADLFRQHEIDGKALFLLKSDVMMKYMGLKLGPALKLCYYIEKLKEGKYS
Chain of UniProt Q00765 (Q00765 whole entry, looked up): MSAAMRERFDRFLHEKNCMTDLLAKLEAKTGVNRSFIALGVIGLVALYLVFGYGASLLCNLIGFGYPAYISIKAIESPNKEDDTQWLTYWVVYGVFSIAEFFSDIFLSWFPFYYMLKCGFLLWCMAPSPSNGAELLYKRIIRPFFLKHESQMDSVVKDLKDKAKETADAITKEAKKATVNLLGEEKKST
Chain of UniProt Q8WWV3 (Q8WWV3 whole entry, looked up): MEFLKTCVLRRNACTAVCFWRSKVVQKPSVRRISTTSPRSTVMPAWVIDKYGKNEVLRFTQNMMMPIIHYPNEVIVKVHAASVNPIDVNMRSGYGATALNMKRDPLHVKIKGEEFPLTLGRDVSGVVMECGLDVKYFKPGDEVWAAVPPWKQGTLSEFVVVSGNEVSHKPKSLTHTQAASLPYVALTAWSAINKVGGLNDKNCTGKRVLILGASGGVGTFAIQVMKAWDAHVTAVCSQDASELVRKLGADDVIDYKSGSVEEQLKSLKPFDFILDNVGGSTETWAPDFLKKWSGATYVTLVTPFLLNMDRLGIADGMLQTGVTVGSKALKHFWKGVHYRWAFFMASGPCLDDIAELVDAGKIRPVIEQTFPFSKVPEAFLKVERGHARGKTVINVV

Target | log2 fold change [1] | log2 fold change [2] | log2 fold change [3] | log2 fold change [4] | log2 fold change [5]
REL isoform 2 (UniProt Q04864) | 0.017 | 0 | -0.003 | 0.031 | 0.03
RAB3IL1 (UniProt Q8TBN0) | 0.047 | 0.008 | 0.02 | 0.007 | 0.039
RPS9 (UniProt P46781) | 0.003 | 0.038 | -0.007 | 0.1 | 0.124
SEC13 isoform 3 (UniProt P55735) | 0.022 | -0.013 | -0.001 | -0.029 | 0.191
RAB6D (UniProt Q53S08) | -0.045 | 0.01 | 0.034 | -0.003 | -0.045
RALA (UniProt P11233) | -0.013 | 0.071 | -0.008 | -0.004 | -0.225
SCML2 (UniProt Q9UQR0) | -0.036 | 0.062 | -0.055 | -0.032 | 0.02
RAP1B (UniProt P61224) | 0.006 | -0.023 | 0.032 | 0.055 | 0.02
QRSL1 (UniProt Q9H0R6) | -0.005 | -0.056 | -0.101 | 0.041 | 0.094
RBBP7 (UniProt Q16576) | -0.029 | 0.013 | 0.009 | -0.042 | 
RCOR1 (UniProt Q9UKL0) | -0.034 | 0.03 | -0.003 | -0.023 | 0.494 (active)
SCO1 (UniProt O75880) | -0.021 | 0.017 | 0 | 0.136 | -0.027
RTN4IP1 (UniProt Q8WWV3) | 0.028 | -0.005 | 0.027 | -0.119 | 0.076
RBM5 (UniProt P52756) | -0.074 | 0.08 | 0.062 | 0.146 | 0.103
RIOK2 (UniProt Q9BVS4) | 0.002 | -0.018 | 0.009 | -0.023 | -0.022
REEP5 (UniProt Q00765) | 0.007 | 0.009 | 0.028 | 0.022 | -0.092
RFC5 (UniProt P40937) | -0.024 | 0.018 | 0.041 | 0.034 | 0.027
SAMD4A (UniProt Q9UPU9) | 0.114 | 0.086 | -0.01 | -0.079 | -0.03
RNF149 (UniProt Q8NC42) | -0.015 | 0.022 | -0.138 | -0.081 | 0
RHAG (UniProt Q02094) | 0.033 | -0.076 | 0.145 | -0.066 | -0.143
RAB21 (UniProt Q9UL25) | -0.086 | 0.036 | 0.019 | 0.055 | 0.127
RNF40 (UniProt O75150) | 0 | -0.02 | 0.007 | -0.003 | 0.041
SERINC3 (UniProt Q13530) | 0.109 | -0.016 | 0.028 | -0.056 | -0.175
RASA3 (UniProt Q14644) | -0.066 | 0.149 | 0.078 | 0.078 | 0.047
RLIM (UniProt Q9NVW2) | 0.049 | 0.135 |  |  | 
RASA2 (UniProt Q15283) | -0.07 | 0.045 | 0.058 | 0.025 | 0.037
SCO2 (UniProt O43819) | 0.026 | 0.002 | 0.037 | 0.011 | -0.074

Target | log2 fold change [1] | log2 fold change [2] | log2 fold change [3] | log2 fold change [4] | log2 fold change [5]
SERPINI1 (UniProt Q99574) | 0.067 | -0.033 | 0.031 | -0.011 | -0.021
RABL3 (UniProt Q5HYI8) | -0.044 | -0.021 | 0.004 | 0.017 | 0.03
RPS6KA1 (UniProt Q15418) | -0.073 | -0.064 | -0.045 | 0.015 | -0.047
RCOR3 isoform 3 (UniProt Q9P2K3) | -0.026 | 0.009 | 0.046 | 0.011 | 0.394 (active)
RNF170 (UniProt Q96K19) | -0.097 | -0.115 | 0.149 | 0.285 | -0.026
RPL8 (UniProt P62917) | -0.012 | -0.036 | -0.031 | 0.066 | 0.032
RAD54L2 (UniProt Q9Y4B4) | 0.139 | 0.144 | 0.029 | -0.131 | 0.147
RPS29 (UniProt P62273) | 0.047 | -0.055 | -0.071 | 0.328 | 0.398
S100A11 (UniProt P31949) | 0.029 | -0.075 | -0.002 | -0.029 | -0.005
SEC24D isoform 2 (UniProt O94855) | -0.003 | 0.006 | -0.016 | 0.033 | 0.009
RDH14 (UniProt Q9HBH5) | 0.123 | -0.016 | -0.076 | 0.102 | -0.058
RXRB isoform 3 (UniProt P28702) | -0.214 | -0.018 | -0.151 | -0.057 | 0.06
RAB27A (UniProt P51159) | 0.052 | 0.028 | -0.007 | -0.013 | 0.181
RPN2 (UniProt P04844) | -0.001 | -0.01 | 0.01 | -0.008 | -0.009
RIOK3 (UniProt O14730) | 0.002 | 0.052 | 0.053 | -0.007 | 0.016
RNF123 (UniProt Q5XPI4) | -0.019 | -0.024 | 0.019 | 0.005 | 0.047
REEP6 (UniProt Q96HR9) | 0.038 | -0.081 | 0.005 | -0.107 | -0.181
RPS26P11 (UniProt Q5JNZ5) | -0.001 | 0.031 | 0.05 | -0.033 | -0.31 (active)
RBM22 (UniProt Q9NW64) | -0.073 | 0.012 | 0.036 | 0.072 | 0
RABEPK (UniProt Q7Z6M1) | -0.032 | 0.054 | 0.026 | 0.017 | -0.071
RFC4 (UniProt P35249) | -0.026 | -0.059 | 0.006 | 0.028 | 0.01
ROCK1 (UniProt Q13464) | 0.019 | 0.027 | 0.023 | -0.016 | -0.008
RELN (UniProt P78509) | 0.033 | -0.007 | 0.025 | -0.089 | -0.036
SCD (UniProt O00767) | -0.016 | -0.007 | 0.103 | -0.179 | -0.184
SCCPDH (UniProt Q8NBX0) | 0.165 | -0.144 | 0.038 | -0.004 | -0.164
RAD17 (UniProt O75943) | -0.031 | -0.077 | 0.047 | -0.066 | 0.002
RHOA (UniProt P61586) | 0.177 | 0.06 | 0.038 | 0.02 | 0.07
